Laboratory results taken from PubChem BioAssay.
A number with no mark means an inactive call. Activity calls are given as the source filed them.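 How the source made its calls: active means mean inhibition above 46.68%, the untreated control wells mean plus 3 SD; inactive means the rest.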

What follows are molecules tested against Nuclear receptor coactivator 1 (Homo sapiens) (UniProt Q15788) (assay: SRC1 coactivator transcriptional activity inhibitors, confirmation, cell-based, luminescence, quadruplicate (AID 588820;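 further: 0% = DMSO wells and 100% = gossypol 36 µM treated wells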)). Details: HEK293 GAL4-SRC1 luciferase reporter, at 3.6 µM, hits give high values.
Chain of Nuclear receptor coactivator 1 (Homo sapiens) (Q15788 whole entry, looked up, the tested form may be a part): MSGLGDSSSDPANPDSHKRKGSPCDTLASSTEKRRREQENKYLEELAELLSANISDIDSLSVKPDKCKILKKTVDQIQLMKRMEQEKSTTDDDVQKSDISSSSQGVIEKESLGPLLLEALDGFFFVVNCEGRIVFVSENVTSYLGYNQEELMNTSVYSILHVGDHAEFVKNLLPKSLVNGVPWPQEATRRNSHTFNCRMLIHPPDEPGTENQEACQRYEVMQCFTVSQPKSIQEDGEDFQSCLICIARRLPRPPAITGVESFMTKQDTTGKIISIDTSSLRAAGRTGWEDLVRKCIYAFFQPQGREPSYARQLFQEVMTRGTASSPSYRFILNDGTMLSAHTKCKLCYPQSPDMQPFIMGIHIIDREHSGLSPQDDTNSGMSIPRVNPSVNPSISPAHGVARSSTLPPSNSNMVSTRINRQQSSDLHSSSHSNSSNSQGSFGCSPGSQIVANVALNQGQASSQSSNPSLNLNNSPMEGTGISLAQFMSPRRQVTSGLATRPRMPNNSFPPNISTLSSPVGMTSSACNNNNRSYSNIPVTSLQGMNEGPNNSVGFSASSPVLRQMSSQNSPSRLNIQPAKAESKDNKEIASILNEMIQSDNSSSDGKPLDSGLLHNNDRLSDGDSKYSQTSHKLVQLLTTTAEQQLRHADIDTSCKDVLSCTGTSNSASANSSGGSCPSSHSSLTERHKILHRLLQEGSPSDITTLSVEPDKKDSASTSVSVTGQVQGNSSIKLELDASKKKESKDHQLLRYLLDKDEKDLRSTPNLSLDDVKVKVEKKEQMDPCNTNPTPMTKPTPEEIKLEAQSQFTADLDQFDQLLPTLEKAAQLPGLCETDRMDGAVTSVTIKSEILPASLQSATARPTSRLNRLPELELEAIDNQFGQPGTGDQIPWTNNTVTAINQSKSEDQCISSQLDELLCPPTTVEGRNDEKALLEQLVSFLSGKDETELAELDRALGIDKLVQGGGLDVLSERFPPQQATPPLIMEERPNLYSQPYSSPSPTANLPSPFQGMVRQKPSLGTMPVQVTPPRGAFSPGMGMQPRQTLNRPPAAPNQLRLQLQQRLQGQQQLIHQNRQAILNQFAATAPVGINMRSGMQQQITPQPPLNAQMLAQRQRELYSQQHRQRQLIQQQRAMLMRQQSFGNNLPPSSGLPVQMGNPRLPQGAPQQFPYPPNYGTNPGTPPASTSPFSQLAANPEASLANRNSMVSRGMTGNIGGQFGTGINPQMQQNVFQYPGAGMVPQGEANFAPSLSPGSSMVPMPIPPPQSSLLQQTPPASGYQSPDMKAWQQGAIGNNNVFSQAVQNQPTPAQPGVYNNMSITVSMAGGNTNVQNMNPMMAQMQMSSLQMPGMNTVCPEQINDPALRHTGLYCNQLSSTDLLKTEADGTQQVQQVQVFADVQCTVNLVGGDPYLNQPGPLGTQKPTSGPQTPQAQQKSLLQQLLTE
`CN(C)/C=C/C(=O)c1ccn(S(=O)(=O)c2ccccc2)c1` showed an inhibition of -2.09%.
In the case of `CN(C)c1ccc(Sc2ccc3nc(N)nc(N)c3c2)cc1`, the inhibition is reported as 14.5%.
With `COc1ccc(-c2nc(N3CCOCC3)nc3n[nH]c(N)c23)cc1` the inhibition was 5.53%.
Molecule `CCC(Cc1ccccc1)NC(=O)CCNS(=O)(=O)c1cc(Br)cnc1N` (stereo not given) has an inhibition of 0.75%.
Work on `CN(C)S(=O)(=O)c1ccc(Cl)c(NC(=O)CN2C(=O)NC(C)(C3CC3)C2=O)c1` (stereo not given) yielded an inhibition of -2.39%.
Work on `CSc1nc(N)nc2c1ncn2CC(=O)N1CCN(Cc2c(C)cc(C)cc2C)CC1` yielded an inhibition of -3.22%.
`NS(=O)(=O)c1ccc(N=Nc2c(O)[nH]c3ccc(Br)cc23)cc1` gave an inhibition of 8.56%.
`NC(=O)[C@H]1CC2(CC(c3cccc(NC(=O)COc4ccc(Cl)cc4)c3)=NO2)CN1C(=O)Cc1ccc([N+](=O)[O-])cc1` (stereo not given in full) was tested, and the inhibition was 8.04%.
`COCCn1c(SCCCC(=O)c2ccc(Br)cc2)nnc1-c1ccncc1` was tested, and the inhibition was -2.26%.
With `COc1cccc(CNc2nc(NCc3cccs3)nc3ccsc23)c1` the inhibition was -9.48%.
For `Cc1ccc(S(=O)(=O)N(C)c2ccc(C(=O)N3CCN(Cc4ccc5c(c4)OCO5)CC3)cc2)cc1`, the inhibition was 9.2%.
With `CC1(c2ccc3ccccc3c2)NC(=O)N(CC(=O)N2CCN(Cc3ccccc3)CC2)C1=O` (stereo not given) the inhibition was -20.6%.
In the case of `O=C(N/N=C/c1ccc(O)cc1)c1ccc(COc2cc(Cl)ccc2Cl)o1`, the inhibition is reported as -2.22%.
For `O=C(CSc1nc2[nH]ncc2c(=O)[nH]1)N1CCCCC1`, the inhibition was -8.66%.
For `COc1ccccc1NC(=O)NC1(C(=O)N2CCCCC2)CCCCC1`, the inhibition was 4.76%.
In the case of `COc1cccc(CNC(=O)C2CCCN(S(C)(=O)=O)C2)c1` (stereo not given), the inhibition is reported as -0.5%.
`COc1ccc(CNC(=O)c2cccc3c(-c4cccnc4)coc23)cc1OC` showed an inhibition of -25.2%.
`CN(Cc1ccccc1)C(=O)c1ccc(NC(=O)Cc2ccc(NC(=O)C3CCCN(C(=O)CCc4ccccc4)C3)cc2)cc1` (stereo not given) showed an inhibition of -11.5%.
`CN(C)CCNc1ccc2nnn3c4ccc(O)cc4c(=O)c1c23` was tested, and the inhibition was 0.55%.
In the case of `CCCOc1ccc(Cc2c(Cl)nc(SC)nc2NC)cc1`, the inhibition is reported as -9.8%.
`CC(=O)N1CCc2c(sc(NC(=O)C3CCCN3S(=O)(=O)c3cccs3)c2C(N)=O)C1` (stereo not given) showed an inhibition of 4.87%.
`O=C(Nc1nonc1NC(=O)c1cccs1)c1cccs1` was tested, and the inhibition was -7.76%.
In the case of `CN(C(=O)c1cccc(NC(=O)Cc2ccc(NC(=O)C3CCCN(C(=O)CCc4ccccc4)C3)cc2)c1)C1CCCCC1` (stereo not given), the inhibition is reported as 6.53%.
With `C#Cc1ccc(NC(=O)C2(C)CCN2C(=O)Cc2ccc(-c3ccccc3)cc2)cc1` (stereo not given) the inhibition was 12.8%.
`O=C1NC[C@H](c2ccccc2)OC(=O)[C@@H](Cc2ccc(F)cc2)C/C=C\C[C@H]1CC(=O)N(CCO)Cc1ccccc1` showed an inhibition of -35%.
`COc1cccc2c1C(=O)c1c(O)c3c(c(O)c1C2=O)CC(O)(C(C)=O)CC3OC1CC(O)C(O)C(C)O1` (stereo not given) showed an inhibition of -3.87%.
With `COc1ccc(Oc2nc3c(c(=O)n(C)c(=O)n3C)n2C)cc1` the inhibition was 24.8%.
Molecule `Cc1sc2ncnc(NCC3COc4ccccc4O3)c2c1C` (stereo not given) has an inhibition of -48.1%.
With `Cc1ccc(S(=O)(=O)CC2CSc3nc4ccccc4n32)cc1` (stereo not given) the inhibition was -13.8%.
Molecule `CC1(C)CC(N2CCCC2)=CC(=[N+]2CCCC2)C1` has an inhibition of 2.13%.
In the case of `CC(=O)NC(c1ccc(Cl)cc1Cl)c1ccc2cccnc2c1O` (stereo not given), the inhibition is reported as 67.2% (active).
For `O=C(CSc1nnc(Cn2nnc3ccccc32)o1)N(Cc1ccc(F)cc1)c1ccccc1`, the inhibition was -0.43%.
For `COc1cccc2c1C(=O)c1c(O)c3c(c(O)c1C2=O)C[C@@](O)(C(=O)CO)C[C@@H]3OC1CC(N)C(O)C(C)O1` (stereo not given in full), the inhibition was -127%.
Molecule `COc1ccc(Cl)cc1NC(=O)CN(C)C(=O)c1ccc(COc2ccccc2)cc1` has an inhibition of -31.4%.
Molecule `O=C(c1nnsc1S(=O)c1ccc(Cl)cc1)N1CCOCC1` (stereo not given) has an inhibition of -24.9%.
For `Cc1cccc(-n2c(CNC(=O)c3ccccc3)nnc2SCC(=O)Nc2nccs2)c1`, the inhibition was -8.14%.
With `Cc1ccc(C#CC[N+]2(CC#Cc3ccc(C)cc3)CCCCC2)cc1` the inhibition was 32.6%.
With `S=C(NC1CCCCC1)N1CCOCCOCCN(C(=S)NC2CCCCC2)CCOCCOCC1` the inhibition was 7.13%.
`O=C(NC1CCCCC1)C(c1ccc(F)cc1)N(CCCN1CCOCC1)C(=O)c1ccc(CN2CCOCC2)o1` (stereo not given) gave an inhibition of -0.03%.
`CCN(CC)S(=O)(=O)c1cc(NC(=O)CNc2cccc(S(=O)(=O)N3CCCC3)c2)ccc1C` gave an inhibition of -4.32%.
